Measured values taken from PubChem BioAssay (NCATS).
Inconclusive results are not listed. A call without a number means that no potency is given here. Activity calls are given as the source filed them. Calls follow the shape of the dose curve; as a rule, active = well fitted curve in the direction sought with a large enough effect; inconclusive = small, poorly fitted or top-dose-only effect, or another doubt; inactive = no such curve, though single readings can be large; an effect the other way counts as inactive or inconclusive.

What was measured:
[1] = qHTS of pediatric cancer cell lines to identify multiple opportunities for drug repurposing: Primary screen for TC32 cells (AID 1347089); also: nearly all actives have a fitted effect of over 60% in size; also: potency is read from the fitted curve at half-maximal effect
Method in brief: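 A viability screen of TC32 cells was run over 48 h, with primary MIPE doses spanning 0.78 nM–46 µM and NPC doses 0.59 nM–46 µM. ATP luminescence (CellTiter-Glo) served as the read-out.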

[2] = qHTS of pediatric cancer cell lines to identify multiple opportunities for drug repurposing: Primary screen for DAOY cells (AID 1347090); also: nearly all actives have a fitted effect of over 55% in size; also: potency is read from the fitted curve at half-maximal effect
Method in brief: (§1)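 Cell viability, CellTiter-Glo luminescence; 500-1,000 cells/well, 8- or 11-point titration, 48 h compound exposure at 37 degrees C, 5% CO2. Controls: DMSO neutral, bortezomib 2.3 µM final as positive.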

[3] = qHTS of pediatric cancer cell lines to identify multiple opportunities for drug repurposing: Primary screen for SJ-GBM2 cells (AID 1347091)
Method in brief: as §1

[4] = qHTS of pediatric cancer cell lines to identify multiple opportunities for drug repurposing: Primary screen for SK-N-MC cells (AID 1347093); also: potency is read from the fitted curve at half-maximal effect
Method in brief: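 Metabolically active cells were quantified by ATP-dependent luminescence (CellTiter-Glo, 15 min at room temperature) following 48 h treatment. Cells had been plated at 500-1,000 per well and settled for 5 h beforehand.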

[5] = qHTS of pediatric cancer cell lines to identify multiple opportunities for drug repurposing: Primary screen for BT-37 cells (AID 1347094); also: potency is read from the fitted curve at half-maximal effect
Method in brief: (§2)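 CRCs from 8- or 11-point titrations (lowest final 0.59 nM NPC, 0.78 nM MIPE). Cell viability: CellTiter-Glo after 48 h incubation, 15 min room-temperature development, luminescence imaging.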

[6] = qHTS of pediatric cancer cell lines to identify multiple opportunities for drug repurposing: Primary screen for NB-EBc1 cells (AID 1347095); also: potency is read from the fitted curve at half-maximal effect
Method in brief: as §2

[7] = qHTS of pediatric cancer cell lines to identify multiple opportunities for drug repurposing: Primary screen for U-2 OS cells (AID 1347096); also: nearly all actives have a fitted effect of over 50% in size; also: potency is read from the fitted curve at half-maximal effect
Method in brief: (§3)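 Cells (500-1,000/well) rested 5 h, then received compounds for 48 h; metabolically active cells were measured by CellTiter-Glo luminescence. Final concentrations spanned up to 46 µM (MIPE, 11-point) or 0.59 nM-46 µM (NPC, 8-point) in primary screens, 11-point in follow-ups.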

[8] = qHTS of pediatric cancer cell lines to identify multiple opportunities for drug repurposing: Primary screen for Saos-2 cells (AID 1347097); also: nearly all actives have a fitted effect of over 40% in size; also: potency is read from the fitted curve at half-maximal effect
Method in brief: as §2

[9] = qHTS of pediatric cancer cell lines to identify multiple opportunities for drug repurposing: Primary screen for SK-N-SH cells (AID 1347098); also: nearly all actives have a fitted effect of over 65% in size; also: potency is read from the fitted curve at half-maximal effect
Method in brief: as §3

[10] = qHTS of pediatric cancer cell lines to identify multiple opportunities for drug repurposing: Primary screen for LAN-5 cells (AID 1347100); also: potency is read from the fitted curve at half-maximal effect
Method in brief: as §3

[11] = qHTS of pediatric cancer cell lines to identify multiple opportunities for drug repurposing: Primary screen for BT-12 cells (AID 1347101); also: nearly all actives have a fitted effect of over 25% in size; also: potency is read from the fitted curve at half-maximal effect
Method in brief: as §3

[12] = qHTS of pediatric cancer cell lines to identify multiple opportunities for drug repurposing: Primary screen for RD cells (AID 1347104); also: nearly all actives have a fitted effect of over 55% in size; also: potency is read from the fitted curve at half-maximal effect
Method in brief: as §2

[13] = qHTS of pediatric cancer cell lines to identify multiple opportunities for drug repurposing: Primary screen for MG 63 (6-TG R) cells (AID 1347105); also: nearly all actives have a fitted effect of over 50% in size; also: potency is read from the fitted curve at half-maximal effect
Method in brief: as §2

[14] = qHTS of pediatric cancer cell lines to identify multiple opportunities for drug repurposing: Primary screen for control Hh wild type fibroblast cells (AID 1347106); also: nearly all actives have a fitted effect of over 55% in size; also: potency is read from the fitted curve at half-maximal effect
Method in brief: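 Cells (500-1,000/well) in growth media were settled 5 h at 37 degrees C, then given compounds for 48 h. Viability was read as CellTiter-Glo luminescence. Primary runs used MIPE at 11 points (0.78 nM-46 µM) and NPC at 8 points (0.59 nM-46 µM); follow-ups used 11 points.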

[15] = qHTS of pediatric cancer cell lines to identify multiple opportunities for drug repurposing: Primary screen for Rh30 cells (AID 1347107); also: nearly all actives have a fitted effect of over 75% in size; also: potency is read from the fitted curve at half-maximal effect
Method in brief: as §3

[16] = qHTS of pediatric cancer cell lines to identify multiple opportunities for drug repurposing: Primary screen for Rh41 cells (AID 1347108); also: nearly all actives have a fitted effect of over 70% in size; also: potency is read from the fitted curve at half-maximal effect
Method in brief: as §2

[17] = qHTS of pediatric cancer cell lines to identify multiple opportunities for drug repurposing: Primary screen for A673 cells (AID 1347092); also: nearly all actives have a fitted effect of over 45% in size; also: potency is read from the fitted curve at half-maximal effect
Method in brief: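 Titration-based qHTS on A673 cells: MIPE compounds spanned 11 points (0.78 nM to 46 µM final), NPC compounds 8 points (0.59 nM to 46 µM final). Viability after 48 h was measured by ATP luminescence.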

[18] = qHTS of pediatric cancer cell lines to identify multiple opportunities for drug repurposing: Primary screen for NB1643 cells (AID 1347099); also: nearly all actives have a fitted effect of over 50% in size; also: potency is read from the fitted curve at half-maximal effect
Method in brief: as §2

[19] = qHTS of pediatric cancer cell lines to identify multiple opportunities for drug repurposing: Primary screen for Rh18 cells (AID 1347102); also: nearly all actives have a fitted effect of over 65% in size; also: potency is read from the fitted curve at half-maximal effect
Method in brief: as §3

[20] = qHTS of pediatric cancer cell lines to identify multiple opportunities for drug repurposing: Primary screen for OHS-50 cells (AID 1347103); also: nearly all actives have a fitted effect of over 40% in size; also: potency is read from the fitted curve at half-maximal effect
Method in brief: as §3

Structure (SMILES) | Potency [1] | Potency [2] | Potency [3] | Potency [4] | Potency [5] | Potency [6] | Potency [7] | Potency [8] | Potency [9] | Potency [10] | Potency [11] | Potency [12] | Potency [13] | Potency [14] | Potency [15] | Potency [16] | Potency [17] | Potency [18] | Potency [19] | Potency [20]
CN1C(=O)CN=C(c2ccccc2)c2cc(Cl)ccc21 | inactive | inactive | inactive | inactive | inactive | inactive | inactive | inactive | inactive | inactive | inactive | inactive | inactive | inactive | inactive | inactive |  |  |  | 
ClC1=C(Cl)C2(Cl)C(CBr)CC1(Cl)C2(Cl)Cl (stereo not given) | inactive | inactive |  | inactive | inactive | inactive | inactive |  | inactive | inactive | inactive | inactive | inactive | inactive | inactive | inactive | inactive | inactive | inactive | inactive
CN(C)C(=S)SSC(=S)N(C)C | 4190 nM (active) | 168 nM (active) |  | 188 nM (active) | 872 nM (active) | 9440 nM (active) | 266 nM (active) | 133 nM (active) | 244 nM (active) | 266 nM (active) | 246 nM (active) | 188 nM (active) | 335 nM (active) | 299 nM (active) | 1680 nM (active) | 211 nM (active) | 211 nM (active) | 531 nM (active) | 150 nM (active) | 347 nM (active)
O=C(CCl)c1ccc(Cl)cc1Cl | inactive |  |  |  |  |  | inactive |  |  | 16800 nM (active) |  |  |  | inactive | inactive |  | 26600 nM (active) |  | inactive | 
